An excerpt weighted towards active compounds, which were near 11% of everything screened.
HPGD inh = qHTS Assay for Inhibitors of HPGD (15-Hydroxyprostaglandin Dehydrogenase); 15-hydroxyprostaglandin dehydrogenase [NAD(+)] (Homo sapiens), P15428; purified HPGD, NADH fluorescence kinetic, PGE2 substrate; Potency, µM, for the others: top-dose activity change, negative = inhibition, most hits filed as inhibitors; actives 4.3% (n = 150,000); AID 894, 2007; also: potency is read from the fitted curve at half-maximal effect
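NADH formation kinetics: reaction with 30 uM PGE2 and 1 mM NAD+ (final), 20 nM enzyme, Tris-HCl pH 8 with Tween 20, after 15 min compound preincubation at room temperature. Fluorescence change, last versus first of five reads.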
ALDH1A1 block = qHTS Assay for Inhibitors of Aldehyde Dehydrogenase 1 (ALDH1A1) | Aldehyde dehydrogenase 1A1 (Homo sapiens), P00352 | actives 7.3% (n = 220,000) | AID 1030, 2008 | Potency, µM (top dose mostly 75.3 µM), for inactives: at the highest dose activity, negative = inhibition, actives largely listed as inhibitors | Purified ALDH1A1, NADH fluorescence, propionaldehyde substrate;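 also: potency is read from the fitted curve at half-maximal effect; plate controls were no enzyme wells and a reference inhibitor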
Target sequence (P00352 whole entry, looked up): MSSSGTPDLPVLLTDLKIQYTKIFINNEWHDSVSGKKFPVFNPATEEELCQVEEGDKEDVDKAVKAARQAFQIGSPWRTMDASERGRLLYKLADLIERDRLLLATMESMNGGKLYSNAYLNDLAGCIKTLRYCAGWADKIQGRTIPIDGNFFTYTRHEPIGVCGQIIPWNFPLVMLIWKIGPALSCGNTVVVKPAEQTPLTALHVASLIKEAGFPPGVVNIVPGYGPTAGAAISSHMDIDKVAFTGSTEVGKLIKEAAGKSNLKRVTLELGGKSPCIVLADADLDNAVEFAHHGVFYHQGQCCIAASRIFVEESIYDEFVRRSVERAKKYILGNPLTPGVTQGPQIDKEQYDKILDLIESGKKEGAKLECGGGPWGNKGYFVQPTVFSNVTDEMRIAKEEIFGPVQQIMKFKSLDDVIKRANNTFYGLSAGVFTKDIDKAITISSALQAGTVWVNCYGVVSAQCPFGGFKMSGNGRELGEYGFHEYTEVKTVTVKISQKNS
PNC assembly inh = High Content Assay for Compounds that inhibit the Assembly of the Perinucleolar Compartment; PC3M PTB-GFP, PNC prevalence imaging, 16 h; stronger effect = lower value; actives 3.1% (n = 140,000); activity change (PNC), negative = inhibition, % at 10 µM;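 active = readout at or below -70, meaning at least 70% loss of cells showing the perinucleolar compartment, a nuclear body marking cancer cells; inconclusive = readout between -30 and a set limit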;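 also: plate controls were DMSO wells for no effect and camptothecin positive control wells for full effect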
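Read-out is percentage of cells bearing a perinucleolar compartment, from automated 20x imaging of fixed, Hoechst-stained PC3M PTB-GFP cells. Cells were seeded 4 h, then exposed 16 h to compound (23 nl of library stock) in duplicate plates.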
An asterisk follows results filed as active; ? = inconclusive; . = no result given; [ ] = dose if it differs, or a comment. Unless noted, calls follow the shape of the dose curve; as a rule, active = well fitted inhibition curve with a large enough effect (not every such curve was filed as active); inconclusive = small, poorly fitted or top-dose-only effect, or another doubt; inactive = no such curve, though single readings can be large or run the other way. Unless noted, % is scaled to controls: 0 for no effect and ±100 for the full control effect.

SMILES	HPGD inh	ALDH1A1 block	PNC assembly inh
CCOC(=O)c1ccc(NC(=S)NC2CCCC2)cc1	-1%	1%	-29
CCOC(=O)c1[nH]c(CSc2nnnn2-c2ccccc2C)c(C(=O)OCC)c1C	3%	3.5µM*	?
CCOC(=O)Nc1nc(-c2ccccc2)c(C)s1	-20%	?	.
CCCN1CCN(C(=O)Cn2cnc3ccc(S(=O)(=O)N4CCC(C)CC4)cc3c2=O)CC1	.	10%	.
COc1ccc(C/C(N)=N/OC(=O)Cc2ccc(OC)c(OC)c2)cc1	-6%	-6%	-4
COc1cc(C=O)ccc1OCCCOc1ccccc1[N+](=O)[O-]	20µM*	-15%	-26
O=[N+]([O-])c1cc(/C=N\Nc2nc(-c3ccccc3)cs2)ccc1O	.	11µM*	.
Cc1nc(NC(=O)CSc2nnc(N)s2)c(Cl)cc1Cl	.	6%	.
Cc1ccc(-c2cc(C(F)F)n3ncc(C(=O)N4CCc5ccccc54)c3n2)cc1	.	-7%	.
COc1ccc(-c2nc(S(=O)(=O)c3ccc(C)cc3)c(N3CCCC3)o2)cc1	-2%	?	34
COc1ccc(NC(=O)CCc2nc3ccccc3[nH]2)cc1	.	3%	.
Cc1ccc(CNc2ccc(S(=O)(=O)N3CCOCC3)cc2[N+](=O)[O-])cc1	-9%	0%	1
Cc1ccc(C2(c3ccc(C)cc3)CC2C(=O)NCc2cccnc2)cc1 (configuration not stated)	.	1%	.
Cc1cc(=O)[nH]c(SCC(=O)c2ccccc2)c1C#N	?	18µM*	?
CC12C=C(/C=C/c3ccc(Br)cc3)C(C)(C1)[C@H](c1ccc(Br)cc1)CC2=O (some centres not stated)	-4%	2%	.
Cc1cc(C)cc(NC(=O)CN2CCc3ccccc3C2)c1	3%	-3%	-14
c1coc(CN(Cc2cccs2)Cc2nnnn2C2CCCCC2)c1	-16%	?	-100*
CN(C)CCCCN1CCc2c(n(C)c3ccccc23)C1=O	-8%	12%[13.5 µM]	.
O=C(c1ccco1)c1nnn(Cc2ccccc2)c1-c1ccccc1	-11%	11µM*	?
COC(=O)N1CCC2(CCN(C(=O)Nc3cccc(C#N)c3)CC2)CC1	-5%	0%	.
COc1ccc(OC)c(-c2oc3ccccc3c(=O)c2O)c1	-23%	0%	?
O=C(O)CCCCCCNS(=O)(=O)c1ccccc1	-17%	?	24
COc1ccc(CNC(=O)CSc2nnnn2Cc2ccccc2)cc1	-3%	?	19
Cc1cc(C(=O)c2ccccc2)c(NC(=O)CN2CCOCC2)s1	0%	1%	28
O=S(=O)(c1ccc(Cl)cc1)N1c2ccccc2Oc2nc3ccccc3nc21	-13%	25µM*	-24
SMILES	HPGD inh	ALDH1A1 block	PNC assembly inh
N#CCCn1cc(C(=O)Nc2ccccc2Br)c(-c2cc3ccccc3o2)n1	?	-4%	5
N#Cc1nc(COc2ccccc2)oc1N1CCCCC1	?	13µM*	24
COc1cccc(CS(=O)(=O)c2nnnn2C2CCCCC2)c1	-2%	1%	.
Cc1cccn2c(=O)c(/C=C(\C#N)C(=O)NC3CCS(=O)(=O)C3)c(N3CCC(C(N)=O)CC3)nc12 (configuration not stated)	?	5%	-25
CCOC(=O)C1=C(C)N=C2SC(C)C(=O)N2C1c1ccc(OC(C)=O)c(OC)c1 (configuration not stated)	-2%	-2%	-100*
Cc1ccc(C)c(/C(=N\N=C(N)N)C2CC2)c1	-5%	5%[13.5 µM]	.
Cc1ccccc1-n1nnnc1SCC(C)C	.	1.1µM*	.
O=S(=O)(NCc1ccccc1)c1ccc(S(=O)(=O)NCC2CCCO2)cc1 (configuration not stated)	.	0%	.
COC(=O)c1ccc(NC(=O)CCN2C(=O)CSC2=O)cc1	.	-5%	.
Cc1cc(N2CCN(S(=O)(=O)c3ccc(Br)cc3)CC2)n2ncnc2n1	.	-4%	.
CCOc1ccc(Oc2ccc(Cl)cc2N)cc1	.	-5%	.
CCN1C(=O)[C@H]2[C@H]3[C@H](O)[C@H](O)C/C(=N/O[C@@H]4O[C@@H](COC(C)=O)[C@@H](OC(C)=O)[C@@H](OC(C)=O)[C@H]4OC(C)=O)[C@@H]3CC[C@@H]2C1=O	.	8%[13.5 µM]	.
COc1ccc(CCNC(=O)CSc2nnc(Cc3csc(N)n3)n2C)cc1OC	4%	13%	-95*
Cc1ccc(C(=O)N/C(=C\c2cccs2)C(=O)NCCc2c[nH]c3ccccc23)cc1	-8%	-8%	?
CC(C)=CCSc1nnc([C@@H](NC(=O)OC(C)(C)C)C(C)C)o1	-3%	-5%	-10
Cc1ccc(-c2nc(N)sc2-c2ccccc2)cc1C	-26%	?	-4
O=C(COC(=O)c1ccc(S(=O)(=O)N2CCOCC2)cc1)NCc1cccs1	.	-4%	.
O=C(NCCc1ccccc1)/C(=C/c1ccco1)c1ccccc1	-25%	22µM*	44
CC(NC(=S)Nc1ccc([N+](=O)[O-])cc1)c1ccncc1 (configuration not stated)	.	20µM*	.
Cc1noc(C)c1C(=O)N1CCC2(CCCN(C(=O)Nc3ccccc3)C2)CC1	-5%	3%	.
CCc1cc(=O)[nH]c(SCc2ccc(C)cc2)n1	.	-3%	.
O=C(/C=C\c1ccc(-c2ccccc2)o1)c1ccccc1	?	4µM*	?
Cc1ccc(N2C(=O)c3ccc(C(=O)N4CCOCC4)cc3C2=O)cc1C	-5%	?	-10
CSc1ccc(C(=S)N2CCN(C(c3ccccc3)c3ccccc3)CC2)cc1	14µM*	2.4µM*	?
CCCC[C@@H]1C[C@H]1C(NC(=O)c1cccnc1)c1ccc(Cl)cc1 (some centres not stated)	-27%	-46%	.
SMILES	HPGD inh	ALDH1A1 block	PNC assembly inh
CCCCC(=O)N1CCN(c2ccc(OC)cc2[N+](=O)[O-])CC1	14µM*	?	-11
CC1CCC/C(=C\Nc2ccc(O)cc2)C1=O (configuration not stated)	?	8.9µM*	13
Cc1ccc(SC(=O)COc2ccccc2C)cc1	-20%	6%	-112*
COc1ccc(CNC(=O)Nc2ccccc2)cc1	.	4%	.
CN(c1ccccc1)S(=O)(=O)c1cc(C(=O)OCC(N)=O)ccc1Cl	.	21%	.
COc1ccc(N2C(=O)/C(=C/c3cccs3)NC2=S)cc1	3.5µM*	3.2µM*	?
COc1ccc(S(=O)(=O)NC(CC(=O)NCCc2ccc(OC)c(OC)c2)C(C)C)cc1 (configuration not stated)	.	1%	.
O=C(O)CCC(=O)N1N=C(c2c(-c3ccccc3)c3cc(Cl)ccc3[nH]c2=O)CC1c1ccccc1 (configuration not stated)	.	5%	.
Cc1cc(C)nc(N/N=C/C2=C(N3CCOCC3)C(=C/c3ccccc3)/CC2)n1	18µM*	1%	27
CN1CCN(C(=O)/C(=C/c2cccs2)NC(=O)c2ccco2)CC1	.	1%	.
Cc1cnc(C(=O)Nc2ccc(C(=O)N3CCCCC3)cc2)cn1	0.28µM*	-3%	4
O=[N+]([O-])c1ccc(COc2ncnc3ccccc23)cc1	.	-2%	.
